Reference: ChEMBL document CHEMBL3988442, “University of Dundee, Small-Polar-MMV Screening Library” (2021)
Hit rate of the full screen: of about 48,000 compounds, about 13,000 (27%) showed an effect of 50% or more. The list shows a part of the results.

system: Wolbachia pipientis; assay: Anti-Wolbachia Cell-Based Screen; type: functional; parameters: scale not given: in the data most compounds retested in dose-response had high values; details: 5 µM

SMILES | Percent Effect
N#CC(NC(=O)CCCOc1cccnc1)c1ccccc1Cl (centres undefined) | 111.5%
FC(F)Oc1ccccc1CNCc1cc(Br)c2c(c1)OCO2 | 6.017%
CN(Cc1cccnc1)C1CC2(CCN(c3ncc(F)cn3)CC2)C1.O=C(O)C(F)(F)F.O=C(O)C(F)(F)F | -6.301%
CC(C)NC(=O)N1CCN(S(=O)(=O)C2CC2)CC2(CNC(=O)C2)C1 (centres undefined) | 10.45%
CN(CC(=O)Nc1nc2c(s1)CCC2)C(=O)c1cccs1 | 12.75%
OCCN1CCN(Cc2coc(-c3ccccc3Cl)n2)CC1 | 6.785%
CS(=O)(=O)N1CCC(C(=O)NC(Cc2ccsc2)c2ccccn2)CC1 (centres undefined) | -12.55%
CCCn1ccnc1CN1C[C@@H](CN2CCCN(C)CC2)[C@@H](CO)C1 | 7.413%
CCOc1cccc(C(=O)N2C[C@H]3CC[C@@H]2CN(C(=O)C2CCC2)C3)c1 | -8.209%
Cc1nc(NCc2ccc(C)o2)cc(C(=O)N2CCOCC2)n1 | -3.993%
Nc1nc2c(c(N3CCN(C(=O)c4cccs4)CC3)n1)CCCC2 | 3.246%
COCCC(=O)N1CCC(c2cncc(Oc3cccnc3)n2)CC1 | 116.7%
Cc1cnc(N2CCOC3(CCCN(c4ncccn4)C3)C2)nc1 (centres undefined) | -13.37%
COc1c(CNC(c2ccc(F)cc2)C(C)(C)C)c(C)nn1C (centres undefined) | 23.53%
Cc1nc(CSCCC(=O)NCc2cccnc2N(C)C)cs1 | -3.36%
CS(=O)(=O)N1CC2(CCN(CC3CCCCC3)C2)Cc2ccccc21 (centres undefined) | 112.5%
COC(C(=O)NC1CCN(S(C)(=O)=O)CC1)c1ccccc1 (centres undefined) | 12.34%
CC(=O)N(Cc1ncc(C(C)C)o1)C1CCN(Cc2nccn2C)C1 (centres undefined) | -4.268%
CC(C)(NC(=O)c1cnc(C(C)(C)C)s1)C(N)=O | -3.596%
CN(C)CCCNc1ncnc2cccc(F)c12 | -15.41%
O=c1cc(N2CCCCC2)cnn1CC(O)C(F)(F)F (centres undefined) | 110.9%
O=C(O)C(F)(F)F.O=C1CCC2(CCN(c3ncc(F)cn3)CC2)N1Cc1ccncc1 | -48.93%
O=C(COCC1CCCCO1)N1CCN(Cc2ccccc2F)C(=O)C1 (centres undefined) | -11.31%
COc1ccccc1OCc1cc(C(=O)N2CC=CC2C(C)C)n[nH]1 (centres undefined) | -7.003%
CN(C)C(=O)CN1CCO[C@H]2CN(Cc3ccoc3)C[C@H]21 | 95.5%

SMILES | Percent Effect
CCCN(Cc1nccn1C)C(=O)c1cc(C)nc(C)n1 | -2.808%
O=C(COCC(F)(F)C(F)F)N1CCC2(CCCN(CC3CC3)C2=O)C1 (centres undefined) | -8.945%
CC(C)(C)NS(=O)(=O)c1ccc(NC(=O)C2CC2)cc1 | -16.45%
COc1c(F)cc(CN2CCCC3(CC2)CNC(=O)O3)cc1Cl (centres undefined) | -2.576%
Cc1nc(Cn2cnc3c(c(Br)nn3C)c2=O)cs1 | -1.874%
COCCNC(=O)C1CN(Cc2csc(C)n2)Cc2ccnn2C1.O=C(O)C(F)(F)F (centres undefined) | 0%
Cc1c[nH]c(CN2CC[C@@]3(O)CCN(C(=O)C4CCCC4)C[C@H]3C2)n1 | 6.79%
Cl.Cn1nc(C2CCN(C(=O)Cc3ccsc3)CC2)c2cccnc21 | 115.7%
COc1ccccc1-c1ccnc2nc(N3CCCCC3)[nH]c(=O)c12 | 113.6%
CN(Cc1cc(F)cc2cccnc12)CC1CCN(CCO)CC1 | -1.587%
Cl.O[C@@H]1CN(Cc2ccc(F)c(F)c2)CC[C@H]1NCc1ccccn1 | 84.03%
CCN1CCC(CC(=O)N2CCCCC2CCn2cccn2)CC1 (centres undefined) | 1.727%
COc1ccc(CN2CCCn3cnc(COC(C)C)c3C2)cc1.O=C(O)C(F)(F)F | 23.92%
NC(=O)C(NC(=O)Cc1cnn(-c2ccccc2)n1)c1ccccc1 (centres undefined) | -10.55%
Cc1ccc(CN2CCOCC3(CCN(Cc4cccs4)C3)C2)o1.O=C(O)C(F)(F)F.O=C(O)C(F)(F)F (centres undefined) | 110.5%
O=C(O)C(F)(F)F.O=C1N(CC2CC2)CCC12CCCN(c1ncc(F)cn1)C2 (centres undefined) | 107.4%
CC(=O)N1CCCN(C(C)C(=O)Nc2ccnn2C(C)C)CC1 (centres undefined) | 14.5%
CCS(=O)(=O)NCCCNC(=O)N(C)C(C)c1ccccn1 (centres undefined) | -6.07%
CNC(=O)CN1CCO[C@H]2CN(C(=O)C3CC3)C[C@H]21.O=C(O)C(F)(F)F | 8.052%
Nc1cc(-c2c[nH]nc2C2CCCCN2C(=O)C2CCCC2)ccn1 (centres undefined) | 118.9%
O=C1[C@@H]2CCN(Cc3ccc(F)cc3)C[C@@H]2OCCN1c1cccnc1 | -21%
CCN(C(=O)COC)C(c1cccnc1)c1cc(C)cc(C)c1 (centres undefined) | 20.72%
CN(C)C(=O)c1cn[nH]c1C1CCCN1Cc1nccn1C.O=CO (centres undefined) | 83.24%
COc1cc2c(cc1C1CC(=O)NCc3nc(N(C)C)sc31)CCC2 (centres undefined) | -15.52%
CC(=O)N1CCC(N2CCOC[C@H]2c2nc(-c3ccncc3)c[nH]2)CC1 | -16.93%

SMILES | Percent Effect
CCOc1cc(CNCc2nc(C)cc(=O)[nH]2)c(Cl)cc1OC(C)C | -17.65%
Cc1occc1CNC(=O)C1(C)CCCN(C(=O)c2ccccc2)C1 (centres undefined) | 10.24%
Cc1cc(-c2cnc(NC3CC3)nc2-c2ccoc2)on1 | 98.24%
CCCN1CCN(Cc2cccc(OC)c2)[C@H]2CS(=O)(=O)C[C@H]21 | -4.68%
CCN1CCCC(C)(C(=O)NCc2nnnn2-c2ccccc2)C1 (centres undefined) | 65.9%
COCCN1CCC(CNC(=O)C2(C#N)CCCCC2)CC1 | -10.25%
O=C1NCCCCC1NC(=O)C1(c2ccccc2)CCOCC1 (centres undefined) | -10.73%
COc1ccc(Oc2ncccc2NC(=O)N2CCOCC2)cc1 | 2.048%
CN1CCN(C2CCN(CC(=O)NCC(F)(F)F)CC2)C1=O | -4.835%
COc1cccc(-c2noc(C3CCN(CC4CCCCC4)C3)n2)c1.Cl (centres undefined) | 96.8%
O=C(c1cn(Cc2ccc(Cl)cc2)nn1)N1CCCO1 | -12.44%
Cc1csc(N2CCCN(C(=O)c3ccsc3)CC2)n1 | 30.07%
O=C(NCC1CC1)C1CN(C(=O)NC2CCCC2)Cc2cncn2C1 (centres undefined) | 100.7%
CCc1nc(C2CCCN2C(=O)CCc2nc(C3CC3)no2)no1 (centres undefined) | 115.8%
COc1cnc(C2(O)CCN(C(=O)c3scnc3C)CC2)c(OC)n1 | 77.74%
O=C(c1cccs1)N1CC[C@@H]2[C@H]1CCC(=O)N2c1ccccc1 | 4.251%
O=S(=O)(N1CCCCCC1)N1CCN(Cc2ccc(F)cc2Br)CC1 | 6.465%
CC(C)(C)CN1CCCC(c2nccnc2Nc2cnccn2)C1 (centres undefined) | 141%
Cc1ccc(S(=O)(=O)N2CC[C@@H]3C[C@H](NC(=O)c4[nH]ncc4Br)[C@@H]32)cc1 | 95.45%
CN(Cc1cscn1)Cc1cc2c(cc1Br)OCO2 | 7.123%
O=C(CCCc1nc2ccccc2[nH]1)N1CCCC1c1ccncc1 (centres undefined) | 8.641%
CCC1=N[C@@]2(CC[C@@H]3CN(CC4CC4)C[C@@H]32)C(=O)N1 | 9.591%
O=C(OCCNc1ncccn1)c1ccc(Br)s1 | -22.12%
CNC(=O)[C@@]12CCC3(CCN(C(C)=O)CC3)[C@@H]1CN(S(C)(=O)=O)C2 | -0.1611%
